Assay [1] has as its target Tyrosine-protein kinase CSK (Homo sapiens) (UniProt P41240). The note with it: at 1 µM.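 Note: each value is an averaged inhibition reading.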
Assay [2] deals with T1, Discoidin domain-containing receptor 2 (Homo sapiens) (UniProt Q16832).
T1 sequence (whole entry): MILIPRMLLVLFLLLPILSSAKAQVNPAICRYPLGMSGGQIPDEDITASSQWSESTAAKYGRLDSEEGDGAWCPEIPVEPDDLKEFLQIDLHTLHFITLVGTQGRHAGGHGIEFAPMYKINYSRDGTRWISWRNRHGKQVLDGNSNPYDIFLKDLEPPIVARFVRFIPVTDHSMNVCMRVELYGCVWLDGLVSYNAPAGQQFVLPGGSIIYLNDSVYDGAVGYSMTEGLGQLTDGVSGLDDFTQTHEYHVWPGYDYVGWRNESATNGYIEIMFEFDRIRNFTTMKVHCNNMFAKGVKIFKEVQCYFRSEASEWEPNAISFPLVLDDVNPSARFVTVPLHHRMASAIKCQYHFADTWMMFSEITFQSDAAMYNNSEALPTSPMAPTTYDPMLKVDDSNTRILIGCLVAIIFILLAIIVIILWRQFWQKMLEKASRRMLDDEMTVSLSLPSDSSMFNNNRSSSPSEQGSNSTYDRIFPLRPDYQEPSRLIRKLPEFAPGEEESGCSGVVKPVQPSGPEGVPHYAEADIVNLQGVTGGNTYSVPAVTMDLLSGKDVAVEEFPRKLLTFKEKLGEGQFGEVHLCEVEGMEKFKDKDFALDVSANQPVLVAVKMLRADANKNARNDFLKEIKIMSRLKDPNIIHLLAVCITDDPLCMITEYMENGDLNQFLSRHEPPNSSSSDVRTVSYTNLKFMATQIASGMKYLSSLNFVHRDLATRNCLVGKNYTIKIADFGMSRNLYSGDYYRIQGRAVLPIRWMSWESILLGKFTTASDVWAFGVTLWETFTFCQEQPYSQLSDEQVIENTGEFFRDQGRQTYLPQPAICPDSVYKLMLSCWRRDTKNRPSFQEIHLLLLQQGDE
The note with it: at 0.1 µM.

Assay [3] has as its target T1, Discoidin domain-containing receptor 2 (Homo sapiens). The conditions noted are these: at 1 µM.
The target in assay [4] is Epidermal growth factor receptor (Homo sapiens) (UniProt P00533). The conditions noted are these: at 0.1 µM.
For assay [5] the target is unchanged. The note with it: at 1 µM.
In assay [6] the test system is Epidermal growth factor receptor (Homo sapiens), P00533 [L858R]. The note with it: at 0.1 µM.
Epidermal growth factor receptor (Homo sapiens), P00533 [L858R], sequence (P00533 whole entry L858R): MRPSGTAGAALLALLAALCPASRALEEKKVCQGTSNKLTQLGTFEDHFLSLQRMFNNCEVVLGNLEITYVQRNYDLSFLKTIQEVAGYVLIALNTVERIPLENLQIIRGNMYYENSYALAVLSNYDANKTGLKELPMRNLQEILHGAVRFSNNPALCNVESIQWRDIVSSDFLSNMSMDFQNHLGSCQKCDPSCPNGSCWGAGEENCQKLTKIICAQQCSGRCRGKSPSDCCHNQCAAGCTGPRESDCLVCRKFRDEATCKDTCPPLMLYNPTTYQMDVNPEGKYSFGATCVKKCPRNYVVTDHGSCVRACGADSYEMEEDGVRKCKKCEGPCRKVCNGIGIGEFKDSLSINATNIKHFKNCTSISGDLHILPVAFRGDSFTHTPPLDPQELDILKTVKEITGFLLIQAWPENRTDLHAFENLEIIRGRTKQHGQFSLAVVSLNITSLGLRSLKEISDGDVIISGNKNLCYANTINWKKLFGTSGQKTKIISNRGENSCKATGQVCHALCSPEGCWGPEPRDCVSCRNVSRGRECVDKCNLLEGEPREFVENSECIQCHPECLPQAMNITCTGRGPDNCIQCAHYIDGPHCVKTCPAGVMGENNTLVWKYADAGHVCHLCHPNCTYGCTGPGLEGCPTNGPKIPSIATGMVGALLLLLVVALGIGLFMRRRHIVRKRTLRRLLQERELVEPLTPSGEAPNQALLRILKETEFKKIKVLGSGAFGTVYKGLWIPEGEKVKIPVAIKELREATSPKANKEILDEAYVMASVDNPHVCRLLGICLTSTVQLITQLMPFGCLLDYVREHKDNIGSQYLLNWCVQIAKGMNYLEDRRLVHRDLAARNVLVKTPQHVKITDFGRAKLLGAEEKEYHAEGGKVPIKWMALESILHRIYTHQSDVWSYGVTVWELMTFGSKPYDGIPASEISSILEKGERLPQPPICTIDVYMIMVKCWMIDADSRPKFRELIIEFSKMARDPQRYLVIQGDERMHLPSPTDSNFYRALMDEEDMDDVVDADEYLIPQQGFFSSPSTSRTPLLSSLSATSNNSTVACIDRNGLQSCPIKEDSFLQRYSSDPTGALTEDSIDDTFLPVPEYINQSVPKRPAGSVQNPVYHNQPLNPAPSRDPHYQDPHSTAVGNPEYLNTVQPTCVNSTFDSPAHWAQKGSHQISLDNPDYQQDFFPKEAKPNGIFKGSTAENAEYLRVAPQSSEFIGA
Assay [7] shares this test system. The conditions noted are these: at 1 µM.
Assay [8] relates to Epidermal growth factor receptor (Homo sapiens), P00533 [L861Q]. The note with it: at 0.1 µM.
Epidermal growth factor receptor (Homo sapiens), P00533 [L861Q], sequence (P00533 whole entry L861Q): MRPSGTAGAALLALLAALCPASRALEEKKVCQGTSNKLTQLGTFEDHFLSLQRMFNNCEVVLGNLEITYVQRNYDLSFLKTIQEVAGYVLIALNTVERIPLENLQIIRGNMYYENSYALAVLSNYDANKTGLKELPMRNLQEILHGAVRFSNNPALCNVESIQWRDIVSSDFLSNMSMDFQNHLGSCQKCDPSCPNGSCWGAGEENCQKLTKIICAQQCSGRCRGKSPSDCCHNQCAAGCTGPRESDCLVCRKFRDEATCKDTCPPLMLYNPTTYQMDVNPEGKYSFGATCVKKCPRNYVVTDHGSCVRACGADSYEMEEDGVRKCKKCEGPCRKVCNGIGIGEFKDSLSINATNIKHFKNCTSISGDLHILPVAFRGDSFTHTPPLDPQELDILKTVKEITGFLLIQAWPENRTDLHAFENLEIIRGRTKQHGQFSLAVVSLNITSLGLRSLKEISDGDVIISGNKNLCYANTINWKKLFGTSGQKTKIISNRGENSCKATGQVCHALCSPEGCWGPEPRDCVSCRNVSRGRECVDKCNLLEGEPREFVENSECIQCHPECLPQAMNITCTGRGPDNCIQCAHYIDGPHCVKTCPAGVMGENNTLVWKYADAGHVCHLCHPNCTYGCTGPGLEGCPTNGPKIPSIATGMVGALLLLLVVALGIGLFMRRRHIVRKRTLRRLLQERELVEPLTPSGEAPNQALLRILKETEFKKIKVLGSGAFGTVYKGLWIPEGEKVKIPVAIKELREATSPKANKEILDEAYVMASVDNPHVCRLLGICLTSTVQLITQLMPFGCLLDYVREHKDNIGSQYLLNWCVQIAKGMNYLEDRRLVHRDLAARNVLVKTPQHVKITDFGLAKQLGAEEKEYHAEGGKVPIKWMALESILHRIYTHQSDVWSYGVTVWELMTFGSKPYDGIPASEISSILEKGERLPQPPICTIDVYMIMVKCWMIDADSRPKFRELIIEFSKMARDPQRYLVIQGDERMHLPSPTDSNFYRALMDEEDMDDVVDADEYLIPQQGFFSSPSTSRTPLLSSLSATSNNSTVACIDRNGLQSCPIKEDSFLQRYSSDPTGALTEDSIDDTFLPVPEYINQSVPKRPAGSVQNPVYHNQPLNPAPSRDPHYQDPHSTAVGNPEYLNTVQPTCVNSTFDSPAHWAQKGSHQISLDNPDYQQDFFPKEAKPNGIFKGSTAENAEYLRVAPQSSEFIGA
For assay [9] the test system is unchanged. The note with it: at 1 µM.
In assay [10] the test system is Epidermal growth factor receptor (Homo sapiens), P00533 [T790M]. The note with it: at 0.1 µM.
Epidermal growth factor receptor (Homo sapiens), P00533 [T790M], sequence (P00533 whole entry T790M): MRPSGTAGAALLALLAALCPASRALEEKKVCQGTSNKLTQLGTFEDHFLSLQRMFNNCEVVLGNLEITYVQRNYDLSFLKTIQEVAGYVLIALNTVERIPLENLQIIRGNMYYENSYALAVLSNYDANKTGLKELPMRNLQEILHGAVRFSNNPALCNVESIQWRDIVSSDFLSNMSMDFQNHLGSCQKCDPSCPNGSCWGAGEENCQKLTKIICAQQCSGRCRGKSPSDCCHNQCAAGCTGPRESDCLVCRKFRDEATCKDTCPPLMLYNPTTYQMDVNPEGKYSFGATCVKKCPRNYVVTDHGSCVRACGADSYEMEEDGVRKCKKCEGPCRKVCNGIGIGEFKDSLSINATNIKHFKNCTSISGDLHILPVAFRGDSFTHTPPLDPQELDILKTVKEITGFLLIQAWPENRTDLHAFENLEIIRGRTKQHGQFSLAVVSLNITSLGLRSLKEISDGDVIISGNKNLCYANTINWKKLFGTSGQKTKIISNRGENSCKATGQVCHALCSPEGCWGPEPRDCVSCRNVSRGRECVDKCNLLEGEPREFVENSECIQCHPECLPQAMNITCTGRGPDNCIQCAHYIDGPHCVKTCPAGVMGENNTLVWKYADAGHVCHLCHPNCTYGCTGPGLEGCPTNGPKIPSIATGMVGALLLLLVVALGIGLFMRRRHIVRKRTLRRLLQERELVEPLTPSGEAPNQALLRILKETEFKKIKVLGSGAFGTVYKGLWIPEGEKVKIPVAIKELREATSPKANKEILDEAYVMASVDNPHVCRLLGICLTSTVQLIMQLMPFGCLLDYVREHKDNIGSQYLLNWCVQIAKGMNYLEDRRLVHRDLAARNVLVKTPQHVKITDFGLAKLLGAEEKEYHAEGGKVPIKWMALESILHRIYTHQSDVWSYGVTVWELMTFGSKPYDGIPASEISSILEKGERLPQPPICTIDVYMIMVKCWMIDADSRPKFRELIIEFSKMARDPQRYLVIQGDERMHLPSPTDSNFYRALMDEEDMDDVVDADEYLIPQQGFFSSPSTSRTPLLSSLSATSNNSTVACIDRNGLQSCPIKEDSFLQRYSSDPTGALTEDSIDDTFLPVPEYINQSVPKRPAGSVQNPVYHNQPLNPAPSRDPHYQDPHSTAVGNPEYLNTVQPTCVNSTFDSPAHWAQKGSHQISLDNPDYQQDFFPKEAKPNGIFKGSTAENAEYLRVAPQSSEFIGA

Tyrosine-protein kinase CSK (Homo sapiens), sequence (P41240 2-450 limits assumed): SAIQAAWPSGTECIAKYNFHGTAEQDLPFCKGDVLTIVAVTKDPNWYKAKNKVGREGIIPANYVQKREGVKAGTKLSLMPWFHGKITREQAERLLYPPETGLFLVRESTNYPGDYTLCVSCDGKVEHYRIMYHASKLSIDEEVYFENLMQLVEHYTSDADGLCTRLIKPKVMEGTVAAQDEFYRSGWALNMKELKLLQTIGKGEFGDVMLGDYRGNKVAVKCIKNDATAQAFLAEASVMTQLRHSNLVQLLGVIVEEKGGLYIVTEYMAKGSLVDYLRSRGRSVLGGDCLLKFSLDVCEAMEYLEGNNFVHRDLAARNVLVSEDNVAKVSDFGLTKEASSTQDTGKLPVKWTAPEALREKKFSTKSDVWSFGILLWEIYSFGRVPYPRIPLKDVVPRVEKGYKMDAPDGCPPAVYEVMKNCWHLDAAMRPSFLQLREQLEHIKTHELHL

Take `COc1ccc2[nH]c3c4[nH]c5ccc(OC)cc5c4c4c(c3c2c1)C(=O)NC4=O`: the inhibition in [1] amounted to 9.75%; in assay [2] it was 2.8%; in assay [3] it was 16.8%; in [4] it was 2.87%; in [5], 23.3%; in [6], 18.2%. The inhibition in assay [7] stood at 64.8%; in assay [8] it was 7.22%; in assay [9], 21.2%; in [10] it was 3.67%.

Turning to `Clc1ccc(-c2nn3ncccc3c2-c2ccnc(Nc3ccccc3)n2)cc1`, the inhibition in [1] was 5.89%; in assay [2] it was 3%; in [3], 76.7%; in assay [4], 13.2%; in [5], 61.7%; in assay [6], 43.5%. Moreover, the inhibition was determined as 87.6% in [7], 12% in assay [8], 58.5% in assay [9] and 1.98% in [10].

Consider `COC(=O)c1sc(-n2cnc3cc(OC)c(OC)cc32)cc1OCc1ccccc1C(F)(F)F`, for which the inhibition in assay [1] is 0.42%; in assay [2] it was 2.46%; in assay [3], 2.44%; in assay [4] it was -0.33%; in [5], 2.22%; in assay [6], 1.6%. Further, the inhibition in assay [7] worked out at 6.95%; in assay [8], 3.31%; in assay [9], 0.15%; in assay [10] it was 1.36%.

Regarding `O=C(Nc1n[nH]c2cc(-c3ccc(F)cc3)ccc12)C1CC1`, the inhibition in [1] was 5.61%; in assay [2], 2.28%; in [3] it was 1.71%; in assay [4], -1.79%; in assay [5], 4.27%; in [6] it was 0.24%. In addition, the inhibition in assay [7] stood at 4.19%; in [8], 1.33%; in assay [9], 2.33%; in assay [10], 1.54%.

As to `FC(F)(F)c1cccc(-c2nn3ncccc3c2-c2ccnc(Nc3ccc4c(c3)OCCO4)n2)c1`, the inhibition is 4.25% in assay [1]; 1.27% in [2]; 16.5% in assay [3]; 5.52% in assay [4]; 45.3% in assay [5]; 5.51% in assay [6]. In addition, the inhibition in assay [7] amounted to 55.7%; in [8], 8.83%; in assay [9] it was 33.4%; in assay [10], 2.2%.

In the case of `[O-][S+]1CCN(Cc2ccc(-c3ccc4ncnc(Nc5ccc(OCc6cccc(F)c6)c(Cl)c5)c4c3)o2)CC1`, the inhibition in assay [1] is 5.15%; in assay [2] it was 2.52%; in assay [3], 2.37%; in assay [4], 81.3%; in [5], 83.5%; in assay [6] it was 88.1%. Moreover, the inhibition is 99.1% in [7], 77.5% in [8], 95.7% in assay [9] and 7.36% in [10].

For `Cc1cccc2c1NC(=O)/C2=N\Nc1ccc(S(N)(=O)=O)cc1`, the inhibition in [1] was found to be 4.79%; in assay [2] it was 1.44%; in [3], 1.81%; in assay [4], 5.97%; in [5], 9.39%; in [6], 3.74%. In addition, the inhibition in assay [7] is 5.52%; in [8], 1.86%; in assay [9], 0.73%; in assay [10], -0.7%.

For the compound `Fc1ccc(-c2nn3ccccc3c2-c2ccncc2)cc1`, the results for the inhibition in assay [1], in [2] and in assay [3] were 2.22%, 1.72% and 5.54%, respectively.

In the case of `CCn1c(-c2nonc2N)nc2ccccc21`, the inhibition is -0.41% in assay [1]; 1.73% in [2]; 2.19% in [3]; 2.08% in assay [4]; 1.93% in assay [5]; 3.02% in assay [6]. The inhibition in assay [7] was 0.86%; in [8], 1.96%; in assay [9], 0.53%; in assay [10] it was -0.1%.

On to `CC1=C(C(=O)Nc2cc(Cl)c3[nH]ncc3c2)C(c2ccc(C(F)(F)F)cc2)CC(=O)N1` (stereo not drawn), for which the inhibition was 2.47% in assay [1]; 1.75% in assay [2]; 1.35% in assay [3]; -1.31% in [4]; 5.03% in [5]; 2.16% in [6]. Moreover, the inhibition came out at 7.45% in assay [7], 2.03% in [8], 2.45% in assay [9] and 1.57% in assay [10].

For the compound `COc1cc(/C=N/Nc2ncnc3[nH]ncc23)ccc1O`, the inhibition came to 24.9% in assay [1]; 1.42% in assay [2]; 2.31% in assay [3]; 2.77% in assay [4]; 8.71% in [5]; 4.32% in [6]. The inhibition in [7] was 7.89%; in assay [8] it was 2.91%; in assay [9], 4.72%; in [10], 1.39%.

Turning to `COc1cc2ncn(-c3cc(OCc4ccccc4C(F)(F)F)c(C(=O)N(C)C)s3)c2cc1OC`, the inhibition was 0.02% in assay [1]; 0.21% in assay [2]; -0.91% in [3]; 0.21% in assay [4]; 0.03% in assay [5]; -1.55% in [6]. Also, the inhibition in assay [7] was -0.64%; in [8] it was -1.32%; in [9] it was -1.92%; in assay [10] it was -1.33%.

Regarding `COc1ccc(-c2cc(-c3c[nH]nc3-c3ccccn3)ccn2)cc1`, the inhibition was 10.3% in assay [1]; 2.09% in assay [2]; 3.66% in [3]; 1.65% in assay [4]; 6.06% in [5]; 1.51% in [6]. Moreover, the inhibition in assay [7] was found to be 8.95%; in assay [8], 4.61%; in [9], 4.33%; in [10], 2.05%.

With `NC(=O)c1sc(-n2cnc3ccc(C(F)(F)F)cc32)cc1OCc1ccccc1Br`, the inhibition is 4.85% in assay [1]; 1.6% in assay [2]; 0.21% in assay [3]; 0% in [4]; -1.55% in assay [5]; 1.72% in [6]. Moreover, the inhibition in assay [7] worked out at 4.51%; in assay [8], 4.73%; in assay [9], 1.73%; in assay [10], 2.11%.

Regarding `CCOc1ccc2c(-c3ccnc(Nc4cccc(C(F)(F)F)c4)n3)cnn2n1`, the inhibition in assay [1] is 1.6%; in assay [2], 4.46%; in assay [3] it was 6.02%; in assay [4], 0.09%; in assay [5], 1.97%; in assay [6], 0.87%. For the same compound, the inhibition in assay [7] is -1.72%; in [8] it was 1.44%; in assay [9] it was -0.42%; in [10], -0.02%.

On to `Fc1ccc(-c2nn3ncccc3c2-c2ccnc(Nc3ccc4c(c3)OCCO4)n2)cc1`, for which the inhibition was found to be 12.4% in assay [1]; 37.2% in assay [2]; 82.5% in assay [3]; 59.5% in assay [4]; 82.1% in [5]; 88.3% in assay [6]. The inhibition in [7] was 98.4%; in assay [8], 63.6%; in assay [9] it was 89.5%; in [10], 15.3%.

Regarding `COc1cccc(-c2c[nH]c3c(N/N=C/c4ccncc4)ncnc23)c1`, the inhibition came to 17.3% in assay [1]; 3.82% in [2]; 14.8% in assay [3]; 7.02% in [4]; 41.9% in assay [5]; 30.4% in [6]. In addition, the inhibition in assay [7] turned out to be 82.3%; in [8], 8.35%; in assay [9], 45.4%; in assay [10], 1.02%.
